# Screening results: PubChem BioAssay, several laboratories
# Hits are enriched below; roughly 4.5% of the tested compounds scored in any of these assays.
# 697 NFkB inh: inhibitors of PMA/ionomycin-induced NF-kB reporter, 697 cells, primary screen, B-cell NF-kB inhibitor project, cell-based, luminescence, uHTS; actives 0.33% (n = 330,000); AID 435022, 2010; 697 B-cell NF-kB luciferase reporter, 16 h; inhibition, % at 4 µM; in the data active means inhibition above about 35%
# Mdm2-MdmX inh: inhibitors of human Mdm2-MdmX association, primary screen, cell-based, luminescence, split luciferase, SaOS-2, uHTS | Protein Mdm4 (Homo sapiens) + E3 ubiquitin-protein ligase Mdm2 (Homo sapiens), … | SaOS-2 split-luciferase Mdm2/MdmX complementation | inhibition, % at 8 µM | actives 3% (n = 330,000) | AID 485346, 2010;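 active means inhibition of at least 50% at 8 µM in the primary screen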
# Target sequence (O15151 whole entry, looked up): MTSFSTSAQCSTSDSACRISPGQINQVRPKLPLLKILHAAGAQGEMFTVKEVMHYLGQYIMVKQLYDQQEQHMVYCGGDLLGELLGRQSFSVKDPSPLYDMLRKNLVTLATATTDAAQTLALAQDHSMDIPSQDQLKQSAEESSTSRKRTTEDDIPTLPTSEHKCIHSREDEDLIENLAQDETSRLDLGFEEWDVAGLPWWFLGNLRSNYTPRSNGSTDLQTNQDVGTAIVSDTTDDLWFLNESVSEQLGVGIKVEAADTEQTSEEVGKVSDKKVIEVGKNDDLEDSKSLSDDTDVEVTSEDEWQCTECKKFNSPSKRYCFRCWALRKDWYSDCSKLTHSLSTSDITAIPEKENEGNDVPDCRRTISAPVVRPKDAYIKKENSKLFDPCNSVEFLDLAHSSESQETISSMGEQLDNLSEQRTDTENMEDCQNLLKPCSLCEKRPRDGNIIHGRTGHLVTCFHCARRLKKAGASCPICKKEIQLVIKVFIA
# Target sequence (Q00987 whole entry, looked up): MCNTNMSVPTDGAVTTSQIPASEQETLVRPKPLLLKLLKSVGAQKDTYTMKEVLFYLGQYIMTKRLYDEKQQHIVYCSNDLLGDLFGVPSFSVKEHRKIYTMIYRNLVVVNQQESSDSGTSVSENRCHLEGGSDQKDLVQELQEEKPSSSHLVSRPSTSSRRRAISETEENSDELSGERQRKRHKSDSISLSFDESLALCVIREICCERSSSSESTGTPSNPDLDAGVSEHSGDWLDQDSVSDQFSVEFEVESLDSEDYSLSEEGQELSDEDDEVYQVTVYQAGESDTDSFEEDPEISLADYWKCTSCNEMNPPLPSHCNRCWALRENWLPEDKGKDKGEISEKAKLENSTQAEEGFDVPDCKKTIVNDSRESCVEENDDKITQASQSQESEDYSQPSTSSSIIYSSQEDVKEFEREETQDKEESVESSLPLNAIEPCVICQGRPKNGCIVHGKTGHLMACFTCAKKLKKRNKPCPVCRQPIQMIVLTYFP
# aSyn 5UTR inh: MLPCN primary screen, SNCA 5' untranslated region. actives 0.82% (n = 300,000). alpha-synuclein 5'UTR reporter, inhibitor activity. inhibition, % (tested at 7.5 µM); in the data active means inhibition above about 60%;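 further: H4 neuroglioblastoma cells stably carrying SNCA 5'UTR luciferase fusion; 0% = DMSO wells and 100% = positive control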
# Jurkat NFkB inh: inhibitors of induced NF-kB luciferase reporter, primary screen, TCR NF-kB activation inhibitor project, cell-based, luminescence, uHTS | Jurkat, PMA/ionomycin-induced NF-kB luciferase reporter | inhibition, % at 4 µM | actives 0.53% (n = 330,000) | AID 435003, 2010; in the data active means inhibition above about 50%
# Gli-Sufu antag: Gli-Sufu pathway antagonists, primary screen, luciferase luminescence, Sufu-KO-LIGHT cells, uHTS; Sufu-KO-LIGHT fibroblasts, Gli luciferase reporter luminescence; inhibition, % at 5 µM; actives 0.74% (n = 340,000); AID 588413, 2011;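 active means inhibition above about 55%, limit read from the data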;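 further: 0% = DMSO-treated cells and 100% = wells with medium but no cells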
# CSC inhib: cancer stem cell viability inhibitors, primary screen, luminescence; actives 1.1% (n = 300,000); cancer stem cell-like cells viability; AID 2717, 2010; inhibition, % at 7.5 µM; in the data active means inhibition above about 75%; tested in HMLE shEcad cells
# Mdm2-MdmX conf: Mdm2-MdmX complex disruptors, retested hits, confirmation, luminescence, single concentration | shares compounds with Mdm2-MdmX inh | Mdm2-MdmX binding, luminescent assay | inhibition, % at 8 µM | actives 55% (n = 10,000) | AID 489028, 2010; in the data active means inhibition above about 40%
# FLuc counter: full-length luciferase signal inhibition, confirmation, counter-screen for Mdm2/MdmX interaction inhibitor project, cell-based, single concentration, SaOS-2; SaOS-2 full-length luciferase counterscreen, luminescence; actives 77% (n = 6,200); shares compounds with Mdm2-MdmX inh; inhibition, % at 8 µM;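 active means mean inhibition at 8 µM reaching about 37%, which flags the compound as non-specific, limit read from the data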;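 further: p53-null SaOS-2 cells with luciferase driven by a doxycycline-inducible promoter; compound on cells about two nights before reading with doxycycline added after day one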
# * hit, by the source's call; . = not tested or not shown.
SMILES,697 NFkB inh,Mdm2-MdmX inh,aSyn 5UTR inh,Jurkat NFkB inh,Gli-Sufu antag,CSC inhib,Mdm2-MdmX conf,others
CCOC(=O)c1ccccc1NC(=O)CSc1nccn1C,7,15,9,0,1,-6,.,
COc1ccc(CCNS(=O)(=O)c2csc(C(N)=O)c2)cc1OC,4,-3,-11,11,-9,-11,.,
O=C(NCCc1c[nH]c2ccccc12)C(=O)NCC1OCCN1S(=O)(=O)c1ccccc1 (centres undefined),22,17,-19,-2,-5,-12,.,
COC(=O)c1ccc(COc2ccccc2/C=N/NS(=O)(=O)c2ccccc2)cc1,-5,52*,-41,32,0,51,52*,FLuc counter=115*
CC(C)COc1ccc(C(=O)Nc2ccc(NC(=O)c3ccco3)c(Cl)c2)cc1,-1,60*,-149,-28,0,.,10,
CCOC(=O)C1=C(C)OC(N)=C(C#N)C1c1cc(OC)c2c(c1)OCO2 (centres undefined),27,-1,-20,-6,11,-3,.,
O=C1CNC(=O)N1CC(O)Cn1c2ccccc2c2ccccc21 (centres undefined),11,8,15,4,2,.,.,
Cc1ccc(NC(=O)CSc2ccc(-c3ccccn3)nn2)cc1F,3,53*,-18,12,9,-4,46*,FLuc counter=47*
O=C(NCCc1ccc(F)cc1)c1cccc(NC(=O)c2ccccc2)c1,-15,19,-52,-10,-10,1,.,
Cc1cccc(/C=C2/Sc3ccc(C(=O)NCCN4CCCC4)cc3NC2=O)c1,-5,72*,-58,11,7,6,13,
COc1cccc(NC(=O)C23CCC(C)(C(=O)O2)C3(C)C)c1 (centres undefined),14,-2,-17,-13,2,0,.,
Cc1cc(C)n2nc(CC(=O)NNC(=O)COc3ccccc3)nc2n1,2,19,-10,10,-17,-12,.,
COc1ccc(OC)c(/C=C/C(=O)c2ccc3c(c2)OCCO3)c1,-3,76*,-156,0,3,61,16,
O=c1c2ccccc2nc(N2CCN(c3ccccc3)CC2)n1Cc1ccccc1,2,29,12,0,-3,8,.,
CCCNC(=O)C(Cc1ccc(Cl)cc1)NC(=O)c1ccc(-c2ccccc2)cc1 (centres undefined),4,59*,.,-11,7,5,17,
CC(C)=CCc1c(O)cc(O)c2c(=O)c3c(CC=C(C)C)c(O)ccc3oc12,-29,94*,16,-9,16,-5,29,
Cc1cc(C)n2nc(C(=O)OCC(=O)NNC(=O)c3ccccc3)nc2n1,-3,18,.,-4,-3,3,.,
CC1CCCN(c2ccc(C(=O)Nc3cccnc3)cc2[N+](=O)[O-])C1 (centres undefined),16,-3,-39,-39,-12,13,.,
COc1ccc(Cn2c(CCC(=O)Nc3ccccc3)nc3cccnc32)cc1,-36,77*,14,-21,4,14,13,
COc1ccc(-c2cc(C)no2)cc1S(=O)(=O)N(C)c1ccc(C)cc1,-30,63*,-9,45,15,61,50*,FLuc counter=60*
CCCCCc1cc(=O)oc2c(C(CCN3CCCC(C)C3)c3ccc4c(c3)OCO4)c(OC)cc(OC)c12 (centres undefined),6,79*,40,4,8,108*,38,FLuc counter=66*
COc1ccc(/C=N/NC(=O)c2cccc(Br)c2)cc1Cn1cc(Cl)cn1,6,60*,-38,26,-2,.,50*,FLuc counter=67*
c1ccc2c(c1)[nH]c1c(N3CCCC3)ncnc12,-21,17,-39,5,39,.,.,
COc1ccccc1N1CCN(S(=O)(=O)c2ccc(-c3cnc(C4CC4)o3)cc2)CC1,-61,26,1,-23,6,-3,.,
O=C(Nc1ccc(-c2csc(Nc3cccc(C(F)(F)F)c3)n2)cc1)c1cc([N+](=O)[O-])cc(C(F)(F)F)c1,-45,68*,32,-10,0,88*,7,
SMILES,697 NFkB inh,Mdm2-MdmX inh,aSyn 5UTR inh,Jurkat NFkB inh,Gli-Sufu antag,CSC inhib,Mdm2-MdmX conf,others
CCOc1ccccc1NC(=O)Cn1nnc(-c2ccc(OCC)c(OCC)c2)n1,-7,88*,38,-6,4,.,7,
O=C(CN1C(=O)NC2(CCc3ccccc32)C1=O)Nc1ccccc1C(F)(F)F (centres undefined),5,-2,.,3,-7,.,.,
CN1CCN(CCCNC(=O)c2ccc3c(c2)N(Cc2ccccc2)CCS3)CC1,-22,32,-5,-2,25,42,.,
COCCNc1nnc(SC(C)C(=O)Nc2c(C)n(C)n(-c3ccccc3)c2=O)s1 (centres undefined),-3,35,6,15,-11,-2,.,
Cc1nc2ccccc2c(=O)n1/N=C/c1c(O)ccc2oc3c(c12)CCCC3,6,63*,86*,22,-14,82*,38,FLuc counter=50*
COC(=O)COc1ccc(S(=O)(=O)Nc2ccc3c(c2)OCO3)cc1Cl,-1,52*,24,-5,5,8,29,
CC1(C)CC(=O)c2sc(NC(=O)CCS(=O)(=O)c3ccccc3)nc2C1,-1,71*,-28,16,3,27,26,
CCOC(=O)Cn1c(S(=O)(=O)Cc2ccc(F)cc2)nc(-c2ccccc2)c1-c1ccccc1,-96,79*,35,-23,11,20,56*,FLuc counter=63*
Cc1ccc(C)c2sc(NC(=O)c3nc4ccccc4s3)nc12,-12,58*,-34,-6,-1,0,23,
CC(NC(=O)c1ccco1)C(=O)N1CCCCC1 (centres undefined),-6,5,-3,-6,0,-10,.,
CC(=O)Nc1ccc(NS(=O)(=O)c2cc(-c3cnc(C4CC4)o3)ccc2C)cc1,-15,3,-7,-3,6,17,.,
c1cncc(CNc2nc(-c3cccnc3)nc3ccccc23)c1,31,12,12,-20,12,0,.,
COc1ccc(/C=N/Nc2cc(C)nc3c(C)cccc23)cc1,-31,97*,-81,-46,33,27,56*,FLuc counter=77*
